# Hits are enriched below; roughly 4.2% of the tested compounds scored in any of these assays.
# GDH-TPI counter-1: inhibits GDH-TPI coupling enzymes, artifact for Mtb FBA screen; inhibition, % at 4.8 µM; hit rate 1.2% among 360,000; GDH-TPI coupled enzyme counterscreen, NADH absorbance; AID 588335; in the data active = inhibition above about 30%;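 note: 0% = DMSO wells and 100% = wells lacking the enzyme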
# RecA intein inh: inhibitors of M. tuberculosis RecA intein splicing; inhibition, % (no concentration beside the values); hit rate 0.75% among 290,000; P9WHJ3; AID 2221; cell-free RecA intein splicing, fluorescence; in the data active = inhibition above about 30%; inconclusive = no clear call, values can overlap the other calls;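 note: 0% = vehicle wells and 100% = reference inhibitor control wells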
# FBA Mtb inh: inhibits M. tuberculosis FBA enzyme; hit rate 2.3% among 360,000; purified M. tuberculosis FBA, fluorescence read-out; inhibition, % at 1 µM; AID 588726; P9WQA3;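 note: 0% = vehicle and 100% = reference inhibitor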
# CCHF vOTU inh: CCHFV vOTU protease inhibition; hit rate 0.55% among 370,000; AID 651958; Pep-AMC fluorescence; inhibition, % at 11.5 µM; in the data active = inhibition above about 30%; note: 0% = vehicle wells with enzyme and 100% = no enzyme wells
# Mtb bLac sens: beta-lactam sensitization of Mtb H37Rv; M. tuberculosis H37Rv growth with meropenem, percent inhibition; inhibition, % at 25 µM; hit rate 0.27% among 330,000; AID 434955; call rule not given here;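 note: growth measured after seven days incubation then overnight dye step; 0% = bacteria only wells and 100% = bacteria with antibiotic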
# Mtb FBA confirm: Mtb FBA inhibition, confirmed; shares compounds with FBA Mtb inh; inhibition, % at 1 µM; AID 651616; purified M. tuberculosis FBA, fluorescence read-out; hit rate 78% among 5,600;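 note: 0% = vehicle wells and 100% = reference inhibitor wells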
# GDH-TPI counter-2: GDH-TPI inhibition counter-screen for FBA inhibitors; GDH-TPI coupled enzyme counterscreen, fluorescence; AID 652141; shares compounds with FBA Mtb inh; inhibition, % at 1 µM; hit rate 81% among 5,600; in the data active = inhibition above about 10%
# * marks the source's active call; other numbers are inactive results; i = inactive; u = inconclusive; x = no result given; + = active, no number. Cut-off read from the data, not from the text of the source, unless noted: active = inhibition above about 27%; inactive = the rest.
SMILES,GDH-TPI counter-1,RecA intein inh,FBA Mtb inh,CCHF vOTU inh,Mtb bLac sens,Mtb FBA confirm,GDH-TPI counter-2
COC(=O)C[C@@H]1CC[C@@H]2[C@@H](COc3ccc(NC(C)=O)cc3C(=O)N2C)O1,x,x,x,-4,x,x,x
Cc1ccc2nc(-c3ccccc3O)c(Nc3ccc4c(c3)OCCO4)n2c1,0,-1,1,0,8,x,x
CCOc1ccc(-c2nnc(-c3ccco3)o2)cc1OCC,8,0,74*,-19,-3,130*,119*
C=CCn1c(COc2ccccc2)nnc1SCC(=O)c1ccc(-c2ccccc2)cc1,x,x,x,8,x,x,x
COc1ccc2[nH]c(=O)c(C(=O)O)cc2c1,9,-12,53*,-55,2,66*,61*
Cc1cc(=O)n2c(nc3ccccc32)[nH]1,-3,0,37*,-17,-1,64*,42*
CCOC(=O)c1sc2nc(C)cc(C)c2c1N,23,-11,36*,-61,7,65*,56*
COc1ccc(/C=N/NC(=O)c2cc(-c3ccccc3)nc3ccccc23)cc1O,21,2,-3,8,7,x,x
COc1ccc(-c2ccc(/C=N/NC(=O)Cc3nnc(N)s3)o2)cc1Cl,38*,-17,29*,-18,-7,54*,30*
CCCCNc1c(-c2ccc(SC(C)CC)c(OC)c2)nc2ccc(C)cn12 (stereo not given),14,-39,48*,-18,100,35*,27*
CC(=O)Nc1ccc(NC2=CC(=O)c3ccccc3C2=O)cc1,-8,23,2,3,0,x,x
COC(=O)[C@H](CC(C)C)N(Cc1cn(CC2CCCCC2)nn1)S(=O)(=O)c1ccc(F)cc1Br,x,x,x,11,x,x,x
COc1cc(NC(=O)c2ccccc2)c(C)cc1NC(=O)CSc1nnc(COc2ccccc2)n1Cc1ccco1,x,x,x,5,x,x,x
COC(=O)c1cc(C)nc(N)c1C#N,3,-4,108*,-166,1,128*,82*
COc1ccc(OCC(=O)Nc2cc(-c3nn(C)c(=O)c4ccccc34)ccc2N2CCOCC2)cc1,-2,3,27*,-6,0,6,-3
C(/C=C\c1ccco1)=NN1CCN(Cc2cccc3ccccc23)CC1,x,x,x,5,x,x,x
O=C(Nc1ccc(F)cc1)Nc1ccccc1F,5,1,1,12,-4,x,x
CC(C)=C(NC(=O)c1ccccc1)C(=O)N/N=C/c1ccc(O)cc1,14,-3,-1,-14,5,x,x
O=C(NCc1cccnc1)c1cnn2ccccc12,6,0,30*,-7,-4,193*,140*
CCCC(=O)Nc1nnc(/C=C/c2ccc(OC)cc2)s1,22,1,11,16,-9,x,x
Cc1cccc(OC(C)CCN2CCC(C(O)(c3ccccc3)c3ccccc3)CC2)c1 (stereo not given),x,x,x,4,x,x,x
COc1ccc(S(=O)(=O)N2CCN(Cc3ccc(OC)c(OC)c3)CC2)cc1,7,-2,29*,-8,4,40*,42*
Cc1cc(OCC(=O)NCCc2ccc(S(N)(=O)=O)cc2)c2c(C)cc(=O)oc2c1,-6,-2,67*,-34,4,120*,97*
CCCCCCCCN1C(=O)[C@@H](CC(=O)N2CCN(C(=O)C3CC3)CC2)C[C@@]2(C(=O)OC)C1=C[C@H](C(C)C)O[C@@H]2C1CC1,x,x,x,26,x,x,x
COCc1cc(C)nc(OCC(=O)N/N=C/c2ccccc2O)c1C#N,18,-5,2,2,6,x,x
SMILES,GDH-TPI counter-1,RecA intein inh,FBA Mtb inh,CCHF vOTU inh,Mtb bLac sens,Mtb FBA confirm,GDH-TPI counter-2
O=C(Nc1c(-c2ccccc2)nc2ccccn12)c1ccccc1,1,0,-1,14,1,x,x
COC(=O)C1CN(CCO)CCS(=O)(=O)N1Cc1cn(Cc2ccccc2Br)nn1 (stereo not given),x,x,x,4,x,x,x
CC1=CC(c2ccc(Cl)cc2)n2nc(NS(=O)(=O)c3ccc(C)cc3)nc2N1 (stereo not given),12,-66,80*,-55,6,68*,63*
COc1cc2[nH]c3c(=O)n(CCN4CCCCC4)cnc3c2cc1OC,24,-3,41*,-7,2,107*,92*
CC(=O)Oc1ccc(C(=O)Nc2ccc3c(c2)C(=O)N(CCC(=O)O)C3=O)cc1,23,-1,47*,-36,-10,132*,110*
COC(=O)c1cc(=O)n(Cc2ccco2)c(=Nc2ccccc2)s1,x,x,x,5,x,x,x
CCOC(=O)[C@]12CCCCC/C=C\1N(Cc1ccc(OC)cc1)C(=O)[C@H]2CC(=O)NCc1cccc2ccccc12,x,x,x,10,x,x,x
COc1cccc(-c2nn(C)c3sc(C(=O)NCc4ccccn4)cc23)c1,20,-3,80*,-10,-9,0,-2
O=[N+]([O-])c1ccc(C=Nc2cccc3ccccc23)s1,-2,1,50*,x,29,6,-1
CNC(=O)C1(C)Cc2c(-c3ccc4c(c3)OCO4)ccnc2O1 (stereo not given),2,x,49*,0,x,+,+
CCN(CC)C(=O)CN1C(=O)c2cccc3cccc(c23)C1=O,6,1,38*,-1,-1,130*,88*
CCC(C)n1c(C)nc2c(c1=O)c1nc3ccccc3nc1n2CCC1=CCCCC1 (stereo not given),20,-2,32*,-7,4,+,+
CC(=O)Nc1ccc(S(=O)(=O)Nc2nc3nc(-c4ccccc4)cc(-c4ccccc4)n3n2)cc1,7,-42,24,-37,-3,x,x
CCC1CCCCN1C(=O)CCNC(=O)Cn1cnc2ccccc2c1=O (stereo not given),1,0,-2,2,1,x,x
Cc1cc(=O)[nH]c(SCC(=O)Nc2ccc(Cl)cc2)n1,x,x,x,5,x,x,x
COc1ccc(/C=N/Nc2ncnc3sc(C)c(C)c23)cc1,25,-5,-3,-3,94,x,x
Cn1c2ccccc2c(=O)c2ccc(C#CC3(N)CCCCC3)cc21,3,i,92*,-48,98,35*,19*
O=C(NCCN1CCC(Cc2ccccc2)CC1)C1CCCN(S(=O)(=O)c2ccc(Br)s2)C1 (stereo not given),x,x,x,3,x,x,x
CCc1ccc2nc3nc(C)cc(C)c3c(N)c2c1,-2,i,34*,-86,12,103*,77*
CCOC(=O)Cc1nc(N2CCN(CCO)CC2)c2c(C)c(C(=O)OCC)sc2n1,x,x,x,6,x,x,x
Cc1ccccc1CC(=O)Nc1ccc2c(c1)c(=O)n(C)n2-c1cccs1,0,x,1,7,x,x,x
O=C(NCC1CCN(C(=O)C(=O)c2cc3ccccc3o2)CC1)c1ccncc1,x,x,x,-5,x,x,x
O=c1c(-c2ccccc2)c(O)c2c(n1-c1ccccc1)CCCC2,-4,3,3,-8,14,x,x
COc1ccc(CCNC(=O)COC(=O)c2ccccc2NCCO)cc1OC,5,-4,91*,-123,-4,128*,78*

# Screens (PubChem BioAssay)
